# Screening data: PubChem BioAssay, several laboratories
# Most compounds without a hit are left out; they make up all but 1.7% or so of the library.
# Yp Topo-I inh = Yersinia pestis topoisomerase I inhibitors, primary screen, biochemical, cleavage product accumulation, plate reader, single point | actives 0.064% (n = 360,000) | DNA topoisomerase I (Yersinia pestis CO92) | activity, % at 10 µM | Y. pestis Topo-I cleavage product accumulation; in the data active = activity above about 50%, passing the limit was not always enough
# PrP UTR inh = inhibition of PrP 5' UTR reporter expression. actives 0.35% (n = 340,000). AID 488862, 2010. inhibition, % (test concentration not listed). cell-based PrP 5' UTR mRNA reporter, plate reader; in the data active = inhibition above about 52%; note: 0 = median of the neutral control wells
# PfHsp40 rescue = rescue of yeast from PfHsp40 toxicity, primary screen, S. cerevisiae, ATP luminescence; S. cerevisiae expressing PfHsp40, growth rescue; growth rescue, % at 12.5 µM; actives 0.68% (n = 340,000); AID 504582, 2011; in the data active = growth rescue above about 28%, passing the limit was not always enough;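 note: yeast W303a lacking pdr1 and pdr3 grown in galactose medium; growth measured after three days at 30 °C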
# PrPC TRFRET = inhibitors of human cell surface prion protein PrPC, primary screen, cell-based, TR-FRET; TR-FRET read-out; AID 720596, 2013; actives 0.43% (n = 370,000); inhibition, % at 13.8 µM; in the data active = inhibition above about 24%; note: 0% = median of the test wells and 100% = reference compound wells
# PriA SSB inh = inhibitors of Klebsiella pneumoniae PriA binding to SSB C-terminal tail, primary screen, biochemical, AlphaScreen; actives 0.6% (n = 430,000); AlphaScreen SSBct-PriA binding, biotinylated peptide; inhibition, % at 33 µM; PriA–SSB C-terminal tail interaction (Klebsiella pneumoniae); AID 1272365, 2023; in the data active = inhibition mostly above about 37%, no sharp cut-off; inactive = mostly below about 20%;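 note: plate controls were negative control peptide for no effect and reference peptide for full effect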
# BJeLR lethal = MLPCN primary cell-based screen for lethality selective to Ras in HRASV12 cells. inhibition, % (concentration not given with the values). actives 0.17% (n = 300,000). BJeLR (HRASV12) viability, CellTiter-Glo ATP luminescence, 48 h; in the data active = inhibition above about 50%
# Numbers without * were called inactive; . = no result shown; + = active, no number; ! = repeats disagree.
SMILES,Yp Topo-I inh,PrP UTR inh,PfHsp40 rescue,PrPC TRFRET,PriA SSB inh,BJeLR lethal
Cc1nnc(NN=Cc2cc([N+](=O)[O-])c(N3CCC(C)CC3)cc2N2CCC(C)CC2)n1N,.,.,.,.,42*,.
CCN1C(=O)N[C@@H](c2ccccc2)[C@@H](C(=O)OC)[C@H]1C,7,-25,33*,2,0,-1
O=C(/C=C/c1ccccc1Cl)NCCc1ccc(F)cc1,3,-45,39*,1,-16,2
O=C(CSc1ccc(-c2ccccn2)nn1)c1ccccc1,13,-42,401*,1,-12,0
CCN(CC)CCNc1ncnc2c1[nH]c1ccc(OC)cc12,.,.,.,.,.,-1
Cc1nsc(C(=O)NCc2ccc3c(c2)OCO3)n1,.,.,.,.,-10,.
CCCCCCC[C@@H](C/C=C/CCC(=O)N(C)C/C(=C/Cl)C/C(=C\C(=O)N1C[C@H](O)CC1=O)OC)OC,26,-10,54*,0,-6,.
Clc1ccc(OCCn2cnc3ccccc32)c(Cl)c1,32,-51,28*,-5,-13,7
O=C1OC(Nc2ncccn2)c2ccccc21 (stereo not given),-4,-21,1,5,-14,-8
Cc1cc(NC(=O)Cn2nnc3ccccc32)no1,.,.,.,.,-6,.
CCN(CC)c1ccc(C=NNc2nc3ccccc3[nH]2)c(O)c1,.,.,.,.,92,.
S=C(NCc1ccccc1)NC1CCCc2ccccc21 (stereo not given),1,-25,36*,5,-22,-7
O=C(CSc1cccc2cccnc12)NN=Cc1ccncc1,.,.,.,.,4,.
Cc1ccc2[nH]c3c(N4CCCCCC4)ncnc3c2c1,.,.,.,.,.,3
O=S(=O)(Nc1ccc(F)cc1)N1CCCCCC1,8,-5,0,-7,-13,3
C#CCn1c(=NC(=O)c2cc3cc([N+](=O)[O-])ccc3s2)sc2cccc(OC)c21,.,.,.,.,-9,.
CCCc1nnsc1C(=O)N1CC[C@H](Oc2nccnc2C#N)C1,.,.,.,.,-15,.
O=C1C2CC=CCC2C(=O)N1C1CN(S(=O)(=O)N2CCCC2)C1 (stereo not given),.,.,.,.,-3,.
C=CCN(c1ccccc1)S(=O)(=O)c1cccc(C(=O)Nc2ccncc2)c1,-10,-19,1,3,3,4
CCOC(=O)c1cc(NC(=O)c2ccc(S(=O)(=O)N3CCc4ccccc43)cc2)c(-c2ccccc2)s1,.,.,.,.,10,.
CC(=O)Oc1c(I)cc(I)cc1C(=O)Nc1ccc(Cl)cc1,-3,-18,217*,-5,-2,9
Cc1nc2c(=O)n(C)c(=O)nc-2n(C)n1,-4,-7,-1,25*,0,36
CC(=O)c1cnn(-c2ccc(Cl)cc2)c1C,1,-8,-2,-3,-12,-5
O=C(Nc1nc(-c2ccccn2)cs1)c1ccc(NC(=O)c2cccs2)cc1,.,.,.,.,97*,.
Cc1ccc(C(N)=NOC(=O)CCc2ccccc2)cc1,.,.,.,.,-123,.
SMILES,Yp Topo-I inh,PrP UTR inh,PfHsp40 rescue,PrPC TRFRET,PriA SSB inh,BJeLR lethal
O=c1c2ccccc2nc(-c2ccc([N+](=O)[O-])cc2)n1-c1ccccc1,-2,-14,-1,-1,-4,13
Cc1n[nH]c(=O)nc1NN=Cc1ccc(O)c([N+](=O)[O-])c1,.,.,.,.,-15,.
COc1cc(/C=C2\SC(=S)N(NS(=O)(=O)c3ccc(C)cc3)C2=O)ccc1O,7,-9,303*,-21,6,8
CN1CCN(c2oc(-c3ccccc3)nc2S(=O)(=O)c2ccc(Br)cc2)CC1,21,-12,-1,.,39*,-5
O=C(NCC[C@H](O)c1ccsc1)C(=O)Nc1ccc(F)c(Cl)c1,.,.,.,.,-11,.
O=[N+]([O-])c1cc(Cl)cc(C=NNC(=S)Nc2ccc(S(=O)(=O)N3CCOCC3)cc2)c1O,.,.,.,.,67*,.
